PubChem BioAssay (NCI)
About 83,000 compounds went through this panel and 20% of them were active in at least one assay; those are over-represented in the sample as a whole.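 Values shown are percent growth following 48 h exposure of cells in 96-well plates to a single concentration of compound; below 10 was considered active.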 A number with no mark means an inactive call. Active and inactive are the calls of the source.

Assays:
Experiment in all cases: NCI-60 one-dose screen, 48 h (100 = growth as untreated, 0 = no growth, -100 = all killed)
Conditions in all cases: 10 µM
EKVX NSCLC = system: EKVX NSCLC
SN12C renal = system: SN12C renal
UO-31 renal = system: UO-31 renal
TK-10 renal = system: TK-10 renal
ACHN renal = system: ACHN renal
CAKI-1 renal = system: CAKI-1 renal
A498 renal = system: A498 renal
CCRF-CEM leukemia = system: CCRF-CEM leukemia
MOLT-4 leukemia = system: MOLT-4 leukemia
SR leukemia = system: SR leukemia
RPMI-8226 leukemia = system: RPMI-8226 leukemia
OVCAR-8 ovarian = system: OVCAR-8 ovarian
OVCAR-5 ovarian = system: OVCAR-5 ovarian
OVCAR-4 ovarian = system: OVCAR-4 ovarian
SK-OV-3 ovarian = system: SK-OV-3 ovarian
IGROV1 ovarian = system: IGROV1 ovarian
OVCAR-3 ovarian = system: OVCAR-3 ovarian
HS 578T breast = system: HS 578T breast
NCI/ADR-RES ovarian = system: NCI/ADR-RES ovarian
T-47D breast = system: T-47D breast

Compound | growth (EKVX NSCLC) [%] | growth (SN12C renal) [%] | growth (UO-31 renal) | growth (TK-10 renal) | growth (ACHN renal) | growth (CAKI-1 renal) | growth (A498 renal) | growth (CCRF-CEM leukemia) [%] | growth (MOLT-4 leukemia) | growth (SR leukemia) | growth (RPMI-8226 leukemia) | growth (OVCAR-8 ovarian) | growth (OVCAR-5 ovarian) [%] | growth (OVCAR-4 ovarian) | growth (SK-OV-3 ovarian) [%] | growth (IGROV1 ovarian) | growth (OVCAR-3 ovarian) | growth (HS 578T breast) | growth (NCI/ADR-RES ovarian) | growth (T-47D breast)
Fc1ccc(-c2nnc(-c3c(-c4ccc(F)cc4)nc4ccccn34)o2)cc1 | 95.3 | 77.2 | 83.8% | 102% | 83.2% | 91.1% | 62% | 95.4 | 100% | 47.3% | 85.1% | 36.7% | 99.9 | 88.8% | 85.3 | 114% | 90.3% | 92.4% | 67.7% | 62.3%
CCN(CC)CCOc1nc2cc(OC)c(OC)cc2c2c1-c1ccc(OC)cc1C2=O | 98.6 | 80.7 | 47.7% | 105% | 56% | 35.7% | 96.6% | 22.4 | 9.28% (active) | -29.6% (active) | 49.2% | 52.9% | 111 | 61.5% | 77.3 | 60.4% | 80% | 89.6% | 64.4% | 107%
COc1ccc2c(c1)C(=O)c1c-2c(OCCN(C)C)nc2cc(OC)c(OC)cc12 | 93.9 | 51.9 | 46.8% | 64.2% | 38.3% | 81% | 102% | 28.2 | 11.6% | 1.83% (active) | 32.2% | 37.2% | 117 | 50.7% | 74.2 | 35% | 63.9% | 85.7% | 41.8% | 101%
Clc1ccc(-c2cn(-c3ccccc3)c(-c3ccccc3)n2)c(Cl)c1 | 50.5 | 12.2 | -66.9% (active) | -82.9% (active) | -100% (active) | -22.8% (active) | -28.3% (active) | 34.8 | 6.15% (active) | -51.6% (active) | 16% | 9.55% (active) | 16.4 | -100% (active) | 25.1 | -26.3% (active) | -84% (active) | -20.3% (active) | 13.6% | -17.6% (active)
O=C(Nc1ccc(Cl)c(Cl)c1)Nc1c(Oc2ccc(Cl)c(Cl)c2)ccc(Cl)c1S(=O)(=O)O | 38.2 | 36.4 | 21.2% | 25.3% | 61.2% | 12.1% | -13.3% (active) | 13.5 | 25% | 1.34% (active) | 14.9% | 27.7% | 53.7 | 65.6% | 22.4 | 30.4% | -9.85% (active) | -5.79% (active) | 2.06% (active) | 51.4%
CCCCCCCCCCCC[n+]1ccc(C(N)=O)cc1 | 22.2 | 12.3 | 64.4% | -28% (active) | 87.5% | 41.1% | 78.9% | 13 | 13.6% | 14.5% | -6.05% (active) | 16.1% | 20.5 | 48.8% | 45.5 | -18.7% (active) | 23.2% | 31.3% | 103% | 38.8%
COc1cc(-c2cc(C(=O)N3CCN(C(=O)c4ccccc4NCc4ccco4)CC3)nc3cc(-c4ccccc4)nn23)cc(OC)c1OC | 49 | 44.4 | 6.15% (active) | 35.8% | 53.6% | 12% | -0.0574% (active) | 19.3 | 37.8% | -2.88% (active) | 21.3% | 39.5% | 64.1 | 68.6% | 27.3 | 23% | -37.8% (active) | 36.5% | 6.24% (active) | 50.9%
O=C(Nc1nc2ccc(F)cc2s1)c1cc(-c2ccc(F)cc2)n2nc(-c3ccccc3)cc2n1 | 84.1 | 87.5 | 98.2% | 113% | 107% | 85.6% | 124% | 74.5 | 99.7% | 35% | 97.7% | 38.6% | 107 | 17.9% | 86.4 | 122% | 82.8% | 73.3% | 53% | 75.2%
CCCCCC(=O)c1ccc(OCCCN2CCN(C(=O)OCC)CC2)cc1 | 83.4 | 94.8 | 77.4% | 101% | 96.1% | 95.2% | 95.5% | 21.1 | 78.6% | 84.4% | 48.6% | 104% | 86 | 85.1% | 104 | 112% | 104% | 102% | 83.3% | 88.1%
COc1ccc2c(c1)N(CCO)C1=C(C(=O)OC1)C2c1cc(OC)c(OC)c(OC)c1 (centres undefined) | 40.3 | 26 | 15.2% | 66% | 32.8% | 6.97% (active) | -12.2% (active) | 11.6 | 19.3% | 23.5% | 18.7% | 7.94% (active) | 39.8 | 51% | 20.6 | 9.98% (active) | -53.2% (active) | -6.85% (active) | -14.7% (active) | 71.9%
COc1ccc(-c2nnc(-c3c(-c4ccccc4)nc4ncccn34)o2)cc1OC | 114 | 97.3 | 79% | 111% | 88.8% | 103% | 117% | 96.7 | 93.1% | 81.1% | 94.8% | 99% | 91.7 | 93.1% | 95.9 | 98.5% | 108% | 98.3% | 101% | 87.2%
COc1ccc(-c2nc3ncccn3c2-c2nnc(-c3ccsc3C)o2)cc1 | 94.5 | 87.7 | 73.8% | 96.7% | 72.3% | 82.9% | 99.4% | 90.1 | 97% | 83.4% | 86.9% | 25.2% | 102 | 25.7% | 54.4 | 94.7% | 55.4% | 56.4% | 61.1% | 
COc1ccc2c(c1)C(=O)c1c-2c(OCCN2CCCCC2)nc2ccc(OC)cc12 | 39.6 | 20 | -6.08% (active) | 41.1% | 9.5% (active) | -11.5% (active) | 53.7% | 14.3 | 8.36% (active) | 2.46% (active) | 16.4% | 18.6% | 63.6 | 41.9% | 34.5 | 4.11% (active) | 22% | 57.8% | 26% | 36.6%
COc1cc(-c2cc(C(=O)N3CCN(C(=O)c4ccccc4NCc4cccs4)CC3)nc3cc(-c4ccccc4)nn23)cc(OC)c1OC | 94.4 | 87.5 | 39.8% | 70.1% | 73.9% | 55.2% | 74.2% | 73.9 | 79.3% | 23% | 75.2% | 90% | 86.6 | 89.4% | 86.7 | 36.6% | 9.27% (active) | 85.7% | 52.6% | 79.6%
CCN(CC)CCC(CNc1c(C)cnc2cc(Cl)ccc12)c1ccc(Cl)cc1 (centres undefined) | 70.8 | 56.7 | 41.8% | 89.6% | 44.8% | 60.1% | 19.8% | 42 | 39.5% | -10.8% (active) | 44% | 61.8% | 54.6 | 56.6% | 81.7 | 46.4% | 70.8% | 70.1% | 59% | 59.6%
CCN(CC)CCC(CNc1c(C)cnc2cc(Cl)ccc12)c1ccc(Cl)c(Cl)c1 (centres undefined) | 73.5 | 59.1 | 44.5% | 94.4% | 54.8% | 62.1% | 24.6% | 30.3 | 25.2% | -19.1% (active) | 24.5% | 65.7% | 58.3 | 63.6% | 84.1 | 33.2% | 77% | 72.3% | 63.7% | 65.4%
